BoNT-A LC inh2 = BoNT/A light chain protease inhibitors, primary screen, biochemical, flow cytometry, MLPCN library | Botulinum neurotoxin type A light chain protease (Clostridium botulinum A str. ATCC 3502) | multiplex microsphere protease substrate cleavage | inhibition, % at 10 µM | 360,000 tested, 0.17% active | AID 588499, 2011; also: plate controls were buffer without enzyme for full effect and enzyme alone for no effect
Anthrax LF prot = Bacillus anthracis LF protease inhibitors, primary screen, biochemical, multiplex microsphere, MLPCN library; multiplex microsphere protease cleavage assay; inhibition, % at 10 µM; 360,000 tested, 0.12% active; AID 588501, 2011; also: plate controls were buffer without enzyme for full effect and enzyme alone for no effect
Target sequence (P15917 whole entry, looked up): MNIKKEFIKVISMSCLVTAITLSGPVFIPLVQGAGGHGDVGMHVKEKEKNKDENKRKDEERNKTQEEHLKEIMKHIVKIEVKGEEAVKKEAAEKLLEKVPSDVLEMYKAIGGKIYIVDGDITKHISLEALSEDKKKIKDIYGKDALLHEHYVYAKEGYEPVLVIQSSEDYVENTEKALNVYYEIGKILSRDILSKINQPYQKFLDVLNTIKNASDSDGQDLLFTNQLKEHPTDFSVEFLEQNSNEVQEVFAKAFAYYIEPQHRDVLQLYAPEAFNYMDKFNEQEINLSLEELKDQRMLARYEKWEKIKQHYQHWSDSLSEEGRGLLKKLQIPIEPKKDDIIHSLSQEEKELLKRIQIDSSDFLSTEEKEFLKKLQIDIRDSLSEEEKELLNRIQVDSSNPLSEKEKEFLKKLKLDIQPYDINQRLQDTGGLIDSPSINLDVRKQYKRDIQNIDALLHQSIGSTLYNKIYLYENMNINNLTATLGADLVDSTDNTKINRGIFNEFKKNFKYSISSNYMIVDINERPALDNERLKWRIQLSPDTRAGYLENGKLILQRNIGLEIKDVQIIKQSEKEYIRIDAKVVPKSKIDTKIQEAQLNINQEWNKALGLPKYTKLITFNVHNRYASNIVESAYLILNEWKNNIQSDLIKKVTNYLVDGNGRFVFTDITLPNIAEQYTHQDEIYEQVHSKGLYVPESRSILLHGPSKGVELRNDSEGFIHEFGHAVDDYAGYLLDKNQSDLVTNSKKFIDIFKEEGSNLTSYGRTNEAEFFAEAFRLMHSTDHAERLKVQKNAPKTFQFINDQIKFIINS
BoNT-F LC inh = BoNT/F light chain protease inhibitors, primary screen, biochemical, flow cytometry, MLPCN library | Botulinum neurotoxin type F light chain protease (Clostridium botulinum) | Multiplex microsphere protease cleavage assay | 360,000 tested, 0.22% active | inhibition, % at 10 µM; in the data active = inhibition above about 35%, passing the limit was not always enough; inconclusive = no clear call, values can overlap the other calls; also: plate controls were buffer without enzyme for full effect and enzyme alone for no effect
MazF activator = activators of E. coli MazEF toxin-antitoxin RNase, primary screen, biochemical, fluorescence, uHTS | AID 504720, 2011 | activation, % at 20 µM | 350,000 tested, 0.32% active | FAM/BHQ RNA-DNA oligo cleavage fluorescence, 5 h; in the data active = activation above about 50%
Autofluor counter = flagged as autofluorescent in microsphere protease counterscreen; compound autofluorescence counterscreen, microsphere flow cytometry; stronger effect = higher value; fluorescence intensity (concentration not given with the values); 360,000 tested, 3.1% active; AID 624483; in the data active = fluorescence intensity above about 16000; inconclusive = no clear call, values can overlap the other calls
* hit, by the source's call; u = inconclusive; x = not tested or not shown. Shown are actives, neighbours in structure and some others; about 3.7% of the full set was active somewhere. Rule as the data show it, unless noted: active = inhibition above about 30%; inconclusive = no clear call, values can overlap the other calls; inactive = below that.

SMILES	BoNT-A LC inh2	Anthrax LF prot	BoNT-F LC inh	MazF activator	Autofluor counter
O=C1[C@@H](Oc2ccccc2)[C@@H](c2ccncc2)N1c1ccncc1	-0.1	-10.8	1.6	2.1	3590
COc1ccccc1-c1nnc(SCC(=O)Nc2c(Cl)cccc2Cl)o1	3.2	-2.1	3.5	2.2	19236*
Cc1[nH]n(-c2ccccc2)c(=O)c1N=Nc1cccc(Cl)c1	-2.8	3.5	-15.4	7.6	3809
COc1ccc(OC)c(-c2cc(C(=O)NCc3ccco3)no2)c1	-0.5	-5.5	-0.6	1.7	8033
CC(=O)Nc1ccccc1NC(=O)C(F)(F)F	-1.2	-2.2	-5.8	6.1	16513*
CCN1CCC2(CCNC2)C1 (stereo not drawn)	-0.8	-2.6	1.1	4.6	16425*
CCn1nc(NC(=O)c2ccncc2)c2cc3cc(C)ccc3nc21	2.0	-1.5	u	-2.8	4495
OCCNc1nc2ccc(Cl)cc2[nH]1	4.2	-0.5	4.1	1.6	22121*
CN(C)CCOC(C1CCCCC1)C1CCCCC1	-2.6	-6.4	-4.0	7.7	24587*
S=c1[nH]nc(Cc2n[nH]c(=S)n2-c2ccccc2)n1-c1ccccc1	-2.8	1.0	5.2	0.0	3586
CN1CCc2c(sc3c2C(=O)NC(/C=C/c2ccco2)N3)C1 (stereo not drawn)	0.1	-3.4	-14.5	66.1*	12632
CN(C)c1cccc(NC(=O)C2Cc3c(-c4ccc(Cl)cc4)ccnc3O2)c1 (stereo not drawn)	-0.5	-7.6	-6.4	x	2963
COc1ccc(C2C3=C(CC(C)(C)CC3=O)Nc3c2c(=O)[nH]c(=O)n3Cc2ccccc2)cc1OC (stereo not drawn)	-1.0	-1.9	-3.9	-5.8	23655*
Cn1nnnc1SCC(=O)Nc1cccc(S(=O)(=O)N2CCCC2)c1	0.5	3.7	-4.4	1.0	4595
Cc1cc(C)nc(N2CCC(C(=O)NCc3cccc(C(F)(F)F)c3)CC2)n1	-0.9	-6.4	17.4	1.7	4485
CCOC(=O)c1c(C)[nH]c(C(=O)COC(=O)COc2ccccc2C)c1C	0.2	-0.5	-3.0	1.9	2053
CC(C)C(NC(=O)C1(NC(=O)OCc2ccccc2)CCCC1)C(=O)O (stereo not drawn)	-0.7	-8.8	-4.0	-2.0	2886
CC(C)C(=O)Nc1cccc(C(=O)NCc2ccc(S(N)(=O)=O)cc2)c1	7.2	-16.2	12.5	4.1	18546*
CCN(CC)c1ccc(C=Nc2ccc(N(C)C)cc2)c(O)c1	6.8	0.3	-19.5	532.4*	4280
COc1ccc(CNC(=O)[C@H](Cc2ccccc2)NC(=O)CC[C@H]2O[C@@H](n3ccc(=O)[nH]c3=O)[C@H](O)[C@@H]2O)cc1	0.0	4.6	-4.7	x	5916
COc1ccc(C(=O)N2CCc3ccccc3C2)cc1S(=O)(=O)N1CCCC1	0.0	1.9	-2.4	3.3	3032
O=C(CSCC(=O)Nc1cccc2ccccc12)Nc1cccc2ccccc12	0.3	1.6	-9.5	-9.6	4775
CC(=O)N1CCc2[nH]c3ccc(C)cc3c2C1	-1.2	3.7	u	7.9	4127
O=C(Nc1ccc(Cl)cc1)N1CCOCC1	-0.5	24.1	u	3.8	3972
COc1cccc(C(=O)Nc2cc([N+](=O)[O-])ccc2N2CCN(C)CC2)c1	-4.0	-3.1	-9.0	-15.8	24311*
SMILES	BoNT-A LC inh2	Anthrax LF prot	BoNT-F LC inh	MazF activator	Autofluor counter
O=C(Nc1nc(-c2ccccc2)cs1)c1cccc([N+](=O)[O-])c1	-3.1	-3.0	-5.8	5.5	20697*
Cc1cc(C2C(C#N)=C(N)SC(N)=C2C#N)c(C)s1	18.4	13.0	39.6*	-297.9	4324
CCc1c(C)nc2ncnn2c1N1CCCC(C(=O)NCc2ccc3c(c2)OCO3)C1 (stereo not drawn)	2.1	-6.4	2.2	-1.6	22326*
O=c1cc(CN2CCCc3ccccc32)nc2sccn12	3.4	1.5	-14.0	91.4*	5814
Cc1ccc(OCc2nnc(SCC(N)=O)n2N)cc1	0.6	3.2	2.7	3.7	5445
CCn1c(C)cc(C)c(C#N)c1=O	-0.9	-4.4	-4.2	-19.9	3606
Cc1ccc(C)c(Cn2cnc3c(nnn3-c3ccc(F)cc3)c2=O)c1	-1.3	0.6	0.1	-30.1	16844*
O=C(O)c1ccc(F)c(S(=O)(=O)Nc2ccccc2Cl)c1	-0.1	-0.5	0.1	-0.2	23288*
COCCCN(C(C)=O)c1nc(-c2ccc(OC)cc2)cs1	2.8	-0.6	3.4	-4.9	21678*
